Reference: the supplement of paper PMC9446081
± gives the standard deviation of the averaged measurements.

Molecular target: MurC (UniProt C4ZRI6)
Assay: relative enzymatic activity vs untreated control (fraction); higher = less inhibition
Conditions: 100 µM; incubation time: 2 h at 37 C
Protocol: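 In vitro enzymatic inhibition assays (ProFoldin kits) for 12 purified essential E. coli enzymes or complexes, each treated with 218 active antibacterial compounds at 100 µM for 2 h at 37°C. Read-outs were fluorescence or absorbance (phosphate detection, dye binding), converted to activity via standard curves and expressed relative to untreated DMSO controls.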

Sequence of MurC (C4ZRI6 whole entry, looked up): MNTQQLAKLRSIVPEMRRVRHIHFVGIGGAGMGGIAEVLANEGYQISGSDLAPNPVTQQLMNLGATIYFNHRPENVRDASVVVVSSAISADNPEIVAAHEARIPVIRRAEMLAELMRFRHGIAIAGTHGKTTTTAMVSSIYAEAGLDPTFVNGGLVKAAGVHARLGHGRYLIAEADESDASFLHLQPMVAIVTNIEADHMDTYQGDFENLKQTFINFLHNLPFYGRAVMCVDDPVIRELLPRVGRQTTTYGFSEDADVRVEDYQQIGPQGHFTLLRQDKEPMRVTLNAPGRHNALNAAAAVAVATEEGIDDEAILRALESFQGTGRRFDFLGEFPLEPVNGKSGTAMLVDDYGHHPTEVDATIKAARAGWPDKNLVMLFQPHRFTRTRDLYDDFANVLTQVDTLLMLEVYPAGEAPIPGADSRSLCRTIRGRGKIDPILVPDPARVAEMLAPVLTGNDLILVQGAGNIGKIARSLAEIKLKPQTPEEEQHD

SMILES	relative enzymatic activity
O=c1[nH]c(=O)n([C@H]2C[C@H](O)[C@@H](CO)O2)cc1F	0.993 ± 0.019
NC[C@H]1O[C@H](O[C@H]2[C@H](O)[C@@H](O[C@H]3O[C@H](CO)[C@@H](O)[C@H](N)[C@H]3O)[C@H](N)C[C@@H]2N)[C@H](N)C[C@@H]1O	0.918 ± 0.078
CC(C)(O/N=C(\C(=O)N[C@@H]1C(=O)N2C(C(=O)O)=C(C[n+]3ccccc3)CS[C@H]12)c1csc(N)n1)C(=O)O	1.02 ± 0.022
C=C1c2cccc(O)c2C(=O)C2=C(O)C3(O)C(=O)C(C(N)=O)=C(O)C(N(C)C)C3C(O)C12.Cl (stereo not given)	1.079 ± 0.0059
NCCCC[C@H](NC(=O)[C@@H](NC(=O)[C@H](Cc1c[nH]c2ccccc12)NC(=O)[C@H](CCCCN)NC(=O)[C@H](CCCCN)NC(=O)[C@H](Cc1c[nH]c2ccccc12)NC(=O)[C@H](Cc1c[nH]c2ccccc12)NC(=O)[C@H](CCCCN)NC(=O)[C@@H](N)CCCCN)C(c1ccccc1)c1ccccc1)C(N)=O	0.995 ± 0.015
CN(C)C1C(O)=C(C(N)=O)C(=O)C2(O)C(O)=C3C(=O)c4c(O)ccc(Cl)c4C(C)(O)C3CC12.Cl (stereo not given)	1.05 ± 0.02
CO/N=C(\C(=O)N[C@@H]1C(=O)N2C(C(=O)O)=C(C[n+]3ccn4ncccc43)CS[C@H]12)c1nsc(N)n1	0.964 ± 0.082
CCCCCCCCCCCCCCCC[N+](C)(C)C	0.568 ± 0.56
CCn1nc(C(=O)O)c(=O)c2cc3c(cc21)OCO3	1.01 ± 0.11
Cc1cc(C(C)(C)CC(C)(C)C)ccc1OCCOCC[N+](C)(C)Cc1ccccc1.[Cl-]	0.647 ± 0.59
CN(C)c1ccc(O)c2c1CC1CC3C(N(C)C)C(O)=C(C(N)=O)C(=O)C3(O)C(O)=C1C2=O.Cl (stereo not given)	1.05 ± 0.025
CC1(C)S[C@@H]2[C@H](NC(=O)[C@H](NC(=O)N3CCNC3=O)c3ccccc3)C(=O)N2[C@H]1C(=O)O	0.907 ± 0.097
NC(=O)[C@@H]1CC[C@@H]2CN1C(=O)N2OS(=O)(=O)O	1.04 ± 0.022
CC1COc2c(N3CCN(C)CC3)c(F)cc3c(=O)c(C(=O)O)cn1c23 (stereo not given)	0.983 ± 0.042
Cc1oc(=O)oc1CN1CCN(c2cc3c(cc2F)c(=O)c(C(=O)O)c2n3C(C)S2)CC1 (stereo not given)	0.821 ± 0.066
CN1CCN(c2c(F)cc3c(=O)c(C(=O)O)cn4c3c2SCC4)CC1	0.895 ± 0.076
Cn1cc(-c2[nH]c3cc(NC(=O)[C@H](N)C4CCCCC4)cc4c3c2C=NNC4=O)cn1	0.943 ± 0.039
Oc1c(Cl)cc(Cl)c2cccnc12	0.928 ± 0.088
CO/N=C(\C(=O)N[C@@H]1C(=O)N2C(C(=O)O)=C(CSC(=O)c3ccco3)CS[C@H]12)c1csc(N)n1	0.977 ± 0.095
Cc1cn(C2CC(N=[N+]=[N-])C(CO)O2)c(=O)[nH]c1=O (stereo not given)	1.01 ± 0.068

SMILES	relative enzymatic activity
Cc1cc(=O)c(C(=O)N[C@@H](C(=O)N[C@@H]2C(=O)N3C(C(=O)O)=C(CSc4nnnn4C)CS[C@H]23)c2ccc(O)cc2)c[nH]1	1.18 ± 0.11
CN(C)CCOC(c1ccccc1)c1ccccc1.Cn1c(=O)c2[nH]c(Cl)nc2n(C)c1=O	1.02 ± 0.026
COC1C=COC2(C)Oc3c(C)c(O)c4c(O)c(c(C=NN5CCN(C6CCCC6)CC5)c(O)c4c3C2=O)NC(=O)C(C)=CC=CC(C)C(O)C(C)C(O)C(C)C(OC(C)=O)C1C (stereo not given)	0.182 ± 0.016
NC(C(=O)NC1C(=O)N2C(C(=O)O)=C(Cl)CSC12)c1ccccc1 (stereo not given)	0.944 ± 0.023
CS(=O)(=O)c1ccc(C(O)C(CF)NC(=O)C(Cl)Cl)cc1 (stereo not given)	1.04 ± 0.036
C=CC1=C(C(=O)O)N2C(=O)[C@@H](NC(=O)/C(=N\OCC(=O)O)c3csc(N)n3)[C@H]2SC1	1.12 ± 0.017
NC[C@H]1OB(O)c2c(OCCCO)cccc21	0.977 ± 0.052
CC(C)(C)CC(C)(C)c1ccc(OCCOCC[N+](C)(C)Cc2ccccc2)cc1.[Cl-]	0.398 ± 0.28
CCN1CCN(C(=O)NC(C(=O)NC2C(=O)N3C2SC(C)(C)C3C(=O)[O-])c2ccccc2)C(=O)C1=O.[Na+] (stereo not given)	0.951 ± 0.086
CC1CCc2c(N3CCC(O)CC3)c(F)cc3c(=O)c(C(=O)O)cn1c23 (stereo not given)	0.92 ± 0.079
N[C@H]1CCN(c2nc3c(cc2F)c(=O)c(C(=O)O)cn3-c2ccc(F)cc2F)C1	0.934 ± 0.034
CN1CCN(c2c(F)cc3c(=O)c(C(=O)O)cn(CCF)c3c2F)CC1	1.02 ± 0.011
COC1(NC(=O)Cc2cccs2)C(=O)N2C(C(=O)[O-])=C(COC(N)=O)CSC21.[Na+] (stereo not given)	1.15 ± 0.057
COc1c(N2CC3CCCNC3C2)c(F)cc2c(=O)c(C(=O)O)cn(C3CC3)c12.Cl (stereo not given)	1.01 ± 0.025
N[C@@H]1[C@H]2CN(c3nc4c(cc3F)c(=O)c(C(=O)O)cn4-c3ccc(F)cc3F)C[C@@H]12	0.885 ± 0.015
Cc1cn([C@H]2C[C@H](N=[N+]=[N-])[C@@H](CO)O2)c(=O)[nH]c1=O	1.08 ± 0.11
O=C(O)c1cn(C2CC2)c2cc(N3CCC(O)(COc4ccc(N5C[C@H](CO)OC5=O)cc4F)CC3)c(F)cc2c1=O	1.38 ± 0.025
CCN1CCN(c2cc3c(cc2F)c(=O)c(C(=O)O)cn3C2CC2)CC1	0.8357 ± 0.0041
COc1ccc(Cc2cnc(N)nc2N)cc1OC	1.1 ± 0.079
O=C(O)c1cn(C2CC2)c2cc(N3CCNCC3)c(F)cc2c1=O	1.03 ± 0.014
